Most compounds without a hit are left out; they make up all but 4.1% or so of the library.
IDE inh – human IDE inhibitors in live cells, primary screen, fluorescence polarization, HEK cells, FAbetaB substrate. inhibition, % at 5.59 µM. FAbetaB cleavage. AID 434962, 2010. Insulin-degrading enzyme (Homo sapiens), P14735. actives 0.41% (n = 320,000);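 active = percent inhibition above the average of all tested compounds plus 3 SD, set per screening campaign, cut at about 16% in these data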;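 note: IDE supplied by intact live HEK cells; FP after avidin binding of uncleaved biotin substrate so inhibition keeps polarization high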
IDE cell activ – human IDE activators in live cells, primary screen, fluorescence polarization, HEK cells, FAbeta-B substrate | FAbeta-B cleavage; 0% vehicle, 100% cell-free pure enzyme wells | activation, % at 5.96 µM | actives 0.073% (n = 340,000);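 active = activation above the mean of all tested compounds plus 3 SD, set per screening campaign, cut at about 17% in these data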
PfM18AAP inh-1 – PfM18AAP inhibitors, malaria aminopeptidase, primary screen, biochemical, QFRET, recombinant enzyme; H-Glu-NHMec fluorogenic cleavage; AID 1822, 2009; actives 1.2% (n = 290,000); inhibition, % at 7.35 µM; M18 aspartyl aminopeptidase (Plasmodium falciparum 3D7);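 active = inhibition above the campaign mean inhibition over all tested compounds plus 3 SD, cut at about 28% in these data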
CaV13 ICDI inh – Primary screen for inhibitors of IQ motif and Ca2+-dependent inactivation inhibitor domain binding in CACNA1D, Förster resonance energy transfer in living cells, … | actives 0.098% (n = 340,000) | HEK cells, CFP/YFP FRET ICDI-IQ, plate reader, 10 min; percent FRET-ratio fall versus neutral wells | inhibition, % at 12.3 µM | AID 743397;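 active = mean replicate inhibition of at least 30% and at least 1% of replicates passing that level; inconclusive = only one of the two criteria is met; inactive = neither criterion is met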
PolyA inhibitor – polyadenylation inhibitors in yeast reporter cells, primary screen, luminescence, S. cerevisiae. AID 1875, 2009. actives 0.02% (n = 300,000). activity score, % at 12 µM. S. cerevisiae SKY197-pL101 polyadenylation reporter, beta-gal luminescence; efflux-impaired pdr1/pdr3 knockout yeast; score 100 = 6 SD above DMSO;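 active = lowest replicate activity score at least 50, where 100 means six control SD above control mean; inconclusive = lowest score under 50 but half or more replicates reach 50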;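 note: yeast exposed to compound for 9 h at 30 °C; higher score means more reporter readthrough which indicates perturbed polyadenylation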
ALR inh – inhibitors of human ALR sulfhydryl oxidase, primary screen, biochemical, H2O2 detection, HRP-luminol luminescence, single point; FAD-linked sulfhydryl oxidase ALR (Homo sapiens), P55789; purified ALR, DTT oxidation; inhibition, % (no concentration beside the values); actives 3.8% (n = 290,000); AID 485317, 2010;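 active = mean replicate inhibition above about 79%, with every replicate also reaching it, limit read from the data; inconclusive = only one of the two criteria met; inactive = mean below limit and not every replicate reaching it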
Target sequence (P55789 whole entry, looked up): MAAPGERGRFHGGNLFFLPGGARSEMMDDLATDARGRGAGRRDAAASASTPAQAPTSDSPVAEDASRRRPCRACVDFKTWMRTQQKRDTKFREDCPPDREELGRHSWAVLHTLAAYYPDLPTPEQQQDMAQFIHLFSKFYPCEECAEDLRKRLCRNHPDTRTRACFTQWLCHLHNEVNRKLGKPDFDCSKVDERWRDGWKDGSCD
PfM18AAP inh-2 – PfM18AAP inhibitors, malaria aminopeptidase, confirmation, biochemical, QFRET, recombinant enzyme, triplicate | actives 28% (n = 2,400) | shares compounds with PfM18AAP inh-1 | inhibition, % at 7.35 µM | H-Glu-NHMec fluorogenic cleavage;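 active = mean inhibition over replicate wells above the hit cutoff set for the earlier primary screen, cut at about 29% in these data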
CTSL1 counter – cathepsin L1 inhibitors, retest, confirmation, counter-screen for PFM18AAP inhibitor project, biochemical, QFRET, triplicate; shares compounds with PfM18AAP inh-1; purified cathepsin L1, Z-Leu-Arg-MCA fluorescence; inhibition, % at 5.96 µM; 2,400 tested, under 10 active;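 active = average inhibition across replicates above the hit cutoff set in the earlier primary screen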
Target sequence (P07711 whole entry, looked up): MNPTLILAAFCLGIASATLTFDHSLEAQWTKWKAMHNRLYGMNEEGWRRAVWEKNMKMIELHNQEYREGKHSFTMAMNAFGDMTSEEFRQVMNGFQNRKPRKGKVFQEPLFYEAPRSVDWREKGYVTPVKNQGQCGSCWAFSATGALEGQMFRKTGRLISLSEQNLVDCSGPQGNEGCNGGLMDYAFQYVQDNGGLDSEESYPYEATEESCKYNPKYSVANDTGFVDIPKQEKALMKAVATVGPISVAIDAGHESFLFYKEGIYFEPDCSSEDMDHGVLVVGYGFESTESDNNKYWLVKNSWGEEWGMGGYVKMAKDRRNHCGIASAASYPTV
Hits are given with their value; – = inactive; ? = inconclusive; · = no result shown.

SMILES	IDE inh	IDE cell activ	PfM18AAP inh-1	CaV13 ICDI inh	PolyA inhibitor	ALR inh	PfM18AAP inh-2	CTSL1 counter
C=CCNS(=O)(=O)c1ccc(N2C(=O)c3ccccc3C2=O)cc1	–	–	–	–	–	–	·	·
O=C(CN1CCCCC1)N1c2ccccc2CCc2ccccc21	–	–	–	–	–	–	·	·
Nc1[nH]nc2nc3ccccc3cc12	–	–	–	–	–	–	·	·
COc1ccc(NC(=S)NNc2ccc([N+](=O)[O-])cc2S(=O)(=O)Nc2ccc(C)cc2C)cc1	–	–	39	–	–	–	32	–
Cc1cc(C)c(C)c(S(=O)(=O)N2CCN(CC(=O)NC(=O)NCc3ccccc3)CC2)c1C	–	–	–	–	–	–	·	·
O=C(NCCCN1CCN(c2ccccc2F)CC1)C1CCCN(S(=O)(=O)c2cnc[nH]2)C1 (stereo not drawn)	–	–	–	–	–	·	·	·
S=C(Nc1cccc(Cl)c1Cl)Nn1cnnc1	–	–	82	–	–	–	82	–
O=C(Nc1cccc(Cl)c1Cl)Nn1cnnc1	–	–	84	·	–	–	77	–
COc1cc(/C=N/NC(=S)Nc2cccc(S(=O)(=O)N(C)C)c2)cc(OC)c1O	–	–	43	–	–	·	–	–
Cc1ccc2nc(-c3ccccc3)c(Cc3ccsc3)n2c1	·	·	·	–	·	·	·	·
O=C1CSC(=S)N1N=C1CCCCCC1	–	–	38.5	–	·	–	–	–
COc1ccc(C(C)C)cc1S(=O)(=O)Nc1ccncc1	–	–	37.1	–	–	–	–	–
COc1ccc(NC(C)c2cc(Cl)ccc2O)cc1 (stereo not drawn)	–	–	–	·	–	·	·	·
CCC1CCCCN1CCCNC(=O)C1CCN(c2nnc(-n3cccc3)s2)CC1 (stereo not drawn)	–	–	–	–	–	–	·	·
COCCN(C(=S)Nc1ccc(OC)c(Cl)c1)C1CCN(C(C)C)CC1	–	–	36	–	–	–	–	–
O=C(O)c1cc([N+](=O)[O-])c(N2CCCC2)c([N+](=O)[O-])c1	–	–	38.1	–	–	–	–	–
Cc1cc(NC(=O)CSCC(=O)N(c2ccc(F)cc2)C(C(=O)NC2CCCCC2)c2ccc(O)c(O)c2)no1 (stereo not drawn)	–	–	68.0	–	–	–	52.1	–
CCOC(=O)c1ccc(N2C(=O)CC(Sc3nc(C)cc(C)n3)C2=O)cc1 (stereo not drawn)	·	–	–	–	–	–	·	·
COc1cc(O)c(NC(C)=O)c2nonc12	–	–	33.0	–	–	–	–	–
Clc1ccccc1-c1nnc(-c2ccc3c(c2)OCO3)o1	–	–	–	–	–	–	·	·
COc1ccc(NC(=S)NCCN2CCC(C)CC2)cc1Cl	–	–	36	–	–	–	–	–
Cc1ccc(C(=O)CSc2ccccn2)cc1	–	–	43.8	·	–	–	–	–
Cc1cc(C)cc(NC(=O)Nn2cnnc2)c1	·	–	54.5	–	–	–	37.4	–
O=C(NC1CC1)c1cc2c(F)cccc2s1	–	–	–	–	–	·	·	·
Cc1[nH]c2ccccc2c1N=Nc1cc(C(=O)O)cc(C(=O)O)c1	–	–	–	–	–	–	·	·
SMILES	IDE inh	IDE cell activ	PfM18AAP inh-1	CaV13 ICDI inh	PolyA inhibitor	ALR inh	PfM18AAP inh-2	CTSL1 counter
C=CCN=c1scc(C)n1/N=C/c1ccc(O)c(O)c1	–	–	57.3	–	–	98.8	40.3	–
Cc1c(C#N)c(O)n(C)c(=O)c1N=Nc1ccc(S(N)(=O)=O)cc1	·	–	35	–	–	·	–	–
CC(=O)Nc1ccc(N2C(=O)CC(Sc3nc4ccccc4s3)C2=O)cc1 (stereo not drawn)	–	–	–	–	–	?	·	·
CC1(C)CC(=O)C(C=Nc2ccc(N)cc2)=C(O)C1	–	–	–	–	–	–	·	·
O=C(Nc1ccccc1C(F)(F)F)c1ncn[nH]1	–	–	59	–	–	–	57	–
CC(C)C[C@H]1CN(CCCC[C@H]2CNC(=O)C(=O)N2CCC2CCCCC2)C(=O)C(=O)N1CCC1CCCCC1	·	·	·	–	·	·	·	·
O=C(/C=C/c1ccc(O)c(O)c1)c1ccccc1O	–	–	72	–	–	100	61	–
Cc1c(C#N)c(O)n(CCO)c(=O)c1N=Nc1ccc(S(N)(=O)=O)cc1	–	–	35	–	–	–	–	–
COc1ccc(CNC(=O)CN(c2ccc(C)cc2)S(=O)(=O)c2c(C)noc2C)cc1	–	–	–	–	–	–	·	·
O=C(COc1ccc(Br)cc1Cl)NNC(=O)c1ccccc1	–	–	·	–	·	·	·	·
Cc1ccc(S(=O)(=O)N/N=C2/CC(c3ccccc3)Oc3ccccc32)cc1 (stereo not drawn)	–	–	–	–	–	–	·	·
COC(=O)c1cc([N+](=O)[O-])c(-n2cncn2)c([N+](=O)[O-])c1	·	–	83.1	–	–	·	43.7	–
CC(C)(C)c1ccc(/C=C2/SC(N3CCCC3)=NC2=O)cc1	–	·	–	–	–	–	·	·
C/C(=N\Nc1nc(C(=O)O)cs1)c1ccccc1	–	·	42	–	–	–	–	–
COc1ccc(-n2c(O)c(/C=C3\C=Nc4ccccc43)c(=O)[nH]c2=O)cc1	·	–	32	–	–	·	–	–
O=c1[nH]c2ccc(S(=O)(=O)Nc3ccccc3O)cc2[nH]1	–	–	50	–	–	93	47	–
c1cc(SSc2ccncc2)ccn1	–	–	62.0	–	–	–	50.4	–
CCCCOc1ccc(/C=c2\sc3ncnn3c2=O)cc1	–	–	75.8	–	–	–	–	–
CCOC(=O)Nc1cccc(C(=O)O)c1	–	–	–	·	–	–	·	·
CC(=O)c1sc(Nc2ccccc2)nc1C	·	·	·	–	·	·	·	·
CC(C)c1c(C#N)c(N)nc(SCC(=O)c2cc3ccccc3oc2=O)c1C#N	–	–	–	–	–	–	·	·

Screens deposited in PubChem BioAssay by several laboratories.
